# Experimental data published in ChEMBL document CHEMBL3988442, “University of Dundee, Small-Polar-MMV Screening Library” (2021).
# For some assays here: Potency and affinity values are given separately.
# Columns and labels:
# Design in all cases: scale not given: direction of the effect not stated beside the values
# [1] = biological target: Protein translocase subunit SecA (Escherichia coli (strain K12)) (UniProt P10408); experiment: Assay to Identify E. coli SecA ATPase Inhibitors; format: functional; conditions: 30 µM
# Chain of Protein translocase subunit SecA (Escherichia coli (strain K12)) (P10408 whole entry): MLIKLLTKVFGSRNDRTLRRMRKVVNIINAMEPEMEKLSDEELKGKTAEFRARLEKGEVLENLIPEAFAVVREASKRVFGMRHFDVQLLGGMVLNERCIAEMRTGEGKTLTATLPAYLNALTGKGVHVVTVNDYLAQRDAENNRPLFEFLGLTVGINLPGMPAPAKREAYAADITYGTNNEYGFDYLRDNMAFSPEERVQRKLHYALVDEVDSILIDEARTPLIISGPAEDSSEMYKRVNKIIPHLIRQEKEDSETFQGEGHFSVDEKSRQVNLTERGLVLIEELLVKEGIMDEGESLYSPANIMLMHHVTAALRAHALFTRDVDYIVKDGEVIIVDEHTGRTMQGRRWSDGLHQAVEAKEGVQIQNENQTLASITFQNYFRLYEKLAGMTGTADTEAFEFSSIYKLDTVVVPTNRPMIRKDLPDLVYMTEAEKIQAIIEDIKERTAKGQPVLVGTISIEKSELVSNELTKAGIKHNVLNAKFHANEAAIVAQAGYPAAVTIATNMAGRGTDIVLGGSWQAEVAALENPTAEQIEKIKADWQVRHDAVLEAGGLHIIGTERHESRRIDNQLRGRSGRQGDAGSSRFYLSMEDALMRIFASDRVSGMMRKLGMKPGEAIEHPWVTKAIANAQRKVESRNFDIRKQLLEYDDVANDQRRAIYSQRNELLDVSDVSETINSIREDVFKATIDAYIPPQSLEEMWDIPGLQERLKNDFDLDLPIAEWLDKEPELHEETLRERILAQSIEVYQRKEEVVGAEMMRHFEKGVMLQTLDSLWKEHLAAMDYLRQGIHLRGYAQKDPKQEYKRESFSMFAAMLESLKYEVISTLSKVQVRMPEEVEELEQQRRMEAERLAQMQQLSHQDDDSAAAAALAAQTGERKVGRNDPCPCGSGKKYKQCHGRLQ
# [2] = biological target: T1, Ubiquitin-activating enzyme e1, putative (Leishmania donovani (strain BPK282A1)) (UniProt E9BSI1); experiment: Leishmania donovani Ubiquitin Activating Enzyme (LdE1); format: functional; conditions: 30 µM
# T1 sequence (whole entry): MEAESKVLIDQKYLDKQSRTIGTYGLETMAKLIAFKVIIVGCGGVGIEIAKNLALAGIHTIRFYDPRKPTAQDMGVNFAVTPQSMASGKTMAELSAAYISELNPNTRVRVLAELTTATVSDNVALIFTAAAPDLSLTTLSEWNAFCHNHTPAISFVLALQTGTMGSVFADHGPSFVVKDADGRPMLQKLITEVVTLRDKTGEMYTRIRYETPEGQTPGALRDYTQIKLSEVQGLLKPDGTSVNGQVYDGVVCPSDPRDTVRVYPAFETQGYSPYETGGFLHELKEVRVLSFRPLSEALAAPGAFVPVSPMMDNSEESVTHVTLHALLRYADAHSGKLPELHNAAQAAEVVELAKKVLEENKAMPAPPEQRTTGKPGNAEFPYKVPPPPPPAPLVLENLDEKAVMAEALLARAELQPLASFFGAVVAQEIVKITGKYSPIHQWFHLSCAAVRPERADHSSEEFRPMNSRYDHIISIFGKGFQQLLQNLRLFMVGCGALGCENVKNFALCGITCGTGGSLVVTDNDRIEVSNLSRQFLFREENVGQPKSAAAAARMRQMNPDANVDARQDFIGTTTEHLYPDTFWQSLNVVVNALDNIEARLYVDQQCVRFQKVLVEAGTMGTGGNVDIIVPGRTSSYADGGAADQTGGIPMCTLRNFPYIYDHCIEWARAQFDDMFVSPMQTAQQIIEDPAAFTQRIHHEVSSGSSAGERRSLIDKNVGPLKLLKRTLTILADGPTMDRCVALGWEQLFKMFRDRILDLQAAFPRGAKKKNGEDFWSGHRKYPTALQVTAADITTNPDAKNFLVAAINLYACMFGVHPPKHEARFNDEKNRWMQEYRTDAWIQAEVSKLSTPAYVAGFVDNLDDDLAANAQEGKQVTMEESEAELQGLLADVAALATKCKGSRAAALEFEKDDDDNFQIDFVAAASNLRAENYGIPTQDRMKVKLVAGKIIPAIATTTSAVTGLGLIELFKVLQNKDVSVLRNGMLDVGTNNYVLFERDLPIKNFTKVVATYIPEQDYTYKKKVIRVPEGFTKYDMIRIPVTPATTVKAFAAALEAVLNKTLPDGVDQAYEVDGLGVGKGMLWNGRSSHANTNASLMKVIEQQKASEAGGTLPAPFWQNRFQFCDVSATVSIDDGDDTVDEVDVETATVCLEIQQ
# [3] = biological target: AMP-activated protein kinase, AMPK (Homo sapiens) (UniProt P54646+O43741+P54619+Q9UGJ0+Q9Y478+Q13131+Q9UGI9); experiment: AMP-dependent Kinase enzyme assay. An in vitro enzyme assay that detects ADP turnover that is directly proportional to AMPK activity. This uses naive AMPK that is activated during the assay with MK-8722; format: functional; conditions: 30 µM
# [4] = biological target: Sialic acid-binding Ig-like lectin 9 (Homo sapiens) (UniProt Q9Y336); experiment: Hs-Siglec9 ALPHAscreen SOP 20170721; conditions: 10 µM
# Chain of Sialic acid-binding Ig-like lectin 9 (Homo sapiens) (Q9Y336 whole entry): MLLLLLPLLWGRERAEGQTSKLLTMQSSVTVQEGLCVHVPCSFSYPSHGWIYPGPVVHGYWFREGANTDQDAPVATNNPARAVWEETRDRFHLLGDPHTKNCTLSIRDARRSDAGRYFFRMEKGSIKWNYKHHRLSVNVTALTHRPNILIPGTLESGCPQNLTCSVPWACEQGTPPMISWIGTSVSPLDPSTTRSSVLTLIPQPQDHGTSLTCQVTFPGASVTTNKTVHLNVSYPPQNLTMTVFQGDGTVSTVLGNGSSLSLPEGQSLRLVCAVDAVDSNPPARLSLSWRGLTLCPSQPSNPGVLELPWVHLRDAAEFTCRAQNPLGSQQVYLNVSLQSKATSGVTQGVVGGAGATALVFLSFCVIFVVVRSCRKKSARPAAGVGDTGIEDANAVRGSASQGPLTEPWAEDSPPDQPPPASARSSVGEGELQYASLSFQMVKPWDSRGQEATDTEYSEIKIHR
# [5] = test system: Trypanosoma cruzi; experiment: Trypanosoma cruzi phosphomannomutase and mannose-1-phosphate guanylyltransferase assay; format: functional; conditions: 10 µM
# [6] = biological target: T2, Arginase-2, mitochondrial (Homo sapiens) (UniProt P78540); experiment: in vitro enzyme assay to detect the production of urea directly proportional to the activity of Arginase II; format: functional; conditions: 33.3 µM; also: in the data most compounds retested in dose-response had high values
# T2 sequence (whole entry): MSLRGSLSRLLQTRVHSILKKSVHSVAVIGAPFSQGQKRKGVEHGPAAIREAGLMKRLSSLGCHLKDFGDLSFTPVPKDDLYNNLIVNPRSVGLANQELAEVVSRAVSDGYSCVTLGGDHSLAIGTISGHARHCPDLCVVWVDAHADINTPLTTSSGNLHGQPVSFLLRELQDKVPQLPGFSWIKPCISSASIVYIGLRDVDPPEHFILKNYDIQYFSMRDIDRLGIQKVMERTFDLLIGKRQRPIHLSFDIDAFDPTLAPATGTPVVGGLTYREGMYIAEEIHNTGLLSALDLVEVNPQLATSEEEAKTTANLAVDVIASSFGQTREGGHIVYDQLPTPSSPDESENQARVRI
# [7] = biological target: T3, Proteasome subunit beta (Trypanosoma cruzi) (UniProt O96673); experiment: Trypanosoma cruzi proteasome chymotrypsin-like activity (TcProtChymo) assay.; also: in the data most compounds retested in dose-response had high values; format: functional; conditions: 9.37 µM
# T3 sequence (whole entry): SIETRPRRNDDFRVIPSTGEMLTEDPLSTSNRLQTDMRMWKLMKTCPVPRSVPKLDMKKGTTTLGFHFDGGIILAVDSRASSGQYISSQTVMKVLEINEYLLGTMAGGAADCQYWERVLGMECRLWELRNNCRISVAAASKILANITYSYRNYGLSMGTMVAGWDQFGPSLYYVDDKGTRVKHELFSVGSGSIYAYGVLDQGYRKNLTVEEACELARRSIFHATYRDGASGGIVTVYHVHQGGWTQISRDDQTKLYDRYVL
# [8] = species: Homo sapiens; experiment: To identify inhibition of the IFN signalling (Jak-Stat) pathway via expression of an eGFP reporter gene under the control of an IFN-stimulated response element (ISRE) containing MxA promoter.; format: functional; conditions: 30 µM
# [9] = biological target: T4, Tyrosyl-tRNA synthetase, putative (Trypanosoma cruzi (strain CL Brener)) (UniProt Q4DSP6); experiment: Trypanosoma cruzi tyrosyl tRNA synthetase (TcYRS) _High Tyrosine SOP; format: functional; conditions: 30 µM; also: in the data most compounds retested in dose-response had high values
# T4 sequence (whole entry): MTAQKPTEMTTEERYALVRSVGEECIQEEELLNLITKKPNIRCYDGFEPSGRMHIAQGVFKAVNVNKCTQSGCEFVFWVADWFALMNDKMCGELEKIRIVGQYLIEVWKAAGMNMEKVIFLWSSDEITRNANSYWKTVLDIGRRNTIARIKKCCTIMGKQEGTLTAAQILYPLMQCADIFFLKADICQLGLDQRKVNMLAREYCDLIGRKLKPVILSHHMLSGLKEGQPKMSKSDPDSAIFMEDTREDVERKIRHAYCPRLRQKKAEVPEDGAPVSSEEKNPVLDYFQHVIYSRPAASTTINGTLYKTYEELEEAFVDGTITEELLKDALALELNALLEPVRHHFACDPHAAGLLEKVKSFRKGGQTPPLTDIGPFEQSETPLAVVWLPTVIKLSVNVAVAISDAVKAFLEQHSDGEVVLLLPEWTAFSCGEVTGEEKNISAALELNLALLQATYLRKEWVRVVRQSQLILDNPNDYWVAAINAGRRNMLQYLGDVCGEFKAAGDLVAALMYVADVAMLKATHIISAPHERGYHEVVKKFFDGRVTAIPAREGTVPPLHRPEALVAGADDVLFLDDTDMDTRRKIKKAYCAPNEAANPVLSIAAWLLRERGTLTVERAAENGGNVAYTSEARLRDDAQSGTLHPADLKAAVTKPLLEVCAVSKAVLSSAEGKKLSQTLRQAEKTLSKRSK
# [10] = biological target: T4, Tyrosyl-tRNA synthetase, putative (Trypanosoma cruzi (strain CL Brener)); experiment: Trypanosoma cruzi tyrosyl tRNA synthetase (TcYRS) SOP; format: functional; conditions: 30 µM
# [11] = biological target: Chromo domain-containing protein 1 (Saccharomyces cerevisiae (strain ATCC 204508 / S288c) (Baker's yeast)) (UniProt P32657); experiment: ScCHD-1 Enzyme Inhibition Assay; format: functional; conditions: 30 µM; also: in the data most compounds retested in dose-response had high values
# Chain of Chromo domain-containing protein 1 (Saccharomyces cerevisiae (strain ATCC 204508 / S288c) (Baker's yeast)) (P32657 whole entry, the tested form may be a part): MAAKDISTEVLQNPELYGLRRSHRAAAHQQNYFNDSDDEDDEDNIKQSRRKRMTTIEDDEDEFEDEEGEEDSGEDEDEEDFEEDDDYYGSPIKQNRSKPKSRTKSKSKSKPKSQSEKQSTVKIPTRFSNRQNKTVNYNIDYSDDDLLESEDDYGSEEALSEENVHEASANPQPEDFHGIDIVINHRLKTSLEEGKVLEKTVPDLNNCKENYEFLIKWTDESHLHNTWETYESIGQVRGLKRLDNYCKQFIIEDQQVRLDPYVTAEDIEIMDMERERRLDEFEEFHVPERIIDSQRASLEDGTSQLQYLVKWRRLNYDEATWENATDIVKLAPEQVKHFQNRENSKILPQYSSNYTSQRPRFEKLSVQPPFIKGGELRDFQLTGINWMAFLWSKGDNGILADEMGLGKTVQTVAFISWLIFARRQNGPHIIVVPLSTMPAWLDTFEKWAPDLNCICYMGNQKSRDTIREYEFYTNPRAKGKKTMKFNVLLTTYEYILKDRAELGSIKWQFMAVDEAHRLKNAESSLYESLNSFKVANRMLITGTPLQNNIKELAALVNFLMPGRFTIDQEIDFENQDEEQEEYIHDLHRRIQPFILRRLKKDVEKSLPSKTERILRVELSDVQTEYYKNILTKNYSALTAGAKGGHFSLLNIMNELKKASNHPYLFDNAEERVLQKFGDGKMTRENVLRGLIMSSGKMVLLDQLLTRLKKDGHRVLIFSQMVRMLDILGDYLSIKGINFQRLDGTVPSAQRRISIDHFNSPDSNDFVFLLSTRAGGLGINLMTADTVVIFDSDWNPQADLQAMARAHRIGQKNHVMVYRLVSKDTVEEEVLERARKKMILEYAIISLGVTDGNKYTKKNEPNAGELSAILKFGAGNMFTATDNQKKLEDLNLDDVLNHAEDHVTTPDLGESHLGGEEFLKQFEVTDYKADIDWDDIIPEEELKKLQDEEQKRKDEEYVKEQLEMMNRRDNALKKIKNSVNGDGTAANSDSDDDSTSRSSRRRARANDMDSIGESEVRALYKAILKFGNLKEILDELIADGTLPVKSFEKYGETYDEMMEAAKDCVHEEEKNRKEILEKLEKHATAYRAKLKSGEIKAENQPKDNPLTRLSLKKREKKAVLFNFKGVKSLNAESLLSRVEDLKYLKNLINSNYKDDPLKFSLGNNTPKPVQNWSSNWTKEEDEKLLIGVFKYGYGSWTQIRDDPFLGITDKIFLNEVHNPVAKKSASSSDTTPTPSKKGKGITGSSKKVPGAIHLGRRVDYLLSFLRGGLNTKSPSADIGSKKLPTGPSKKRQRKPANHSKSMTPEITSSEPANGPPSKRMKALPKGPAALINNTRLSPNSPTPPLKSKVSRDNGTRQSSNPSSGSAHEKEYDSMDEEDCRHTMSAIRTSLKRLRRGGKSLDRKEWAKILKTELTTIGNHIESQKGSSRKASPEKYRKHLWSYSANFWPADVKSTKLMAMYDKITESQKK
Structure (SMILES),Percent Effect [1] [%],Percent Effect [2] [%],Percent Effect [3] [%],Percent Effect [4] [%],Percent Effect [5] [%],Percent Effect [6] [%],Percent Effect [7] [%],Percent Effect [8] [%],Percent Effect [9] [%],Percent Effect [10] [%],Percent Effect [11] [%]
Cc1nnc2n1CCN(C(=O)c1cc(Cl)c[nH]1)C2,-3.51,-15.8,7.83,10.9,0.376,1.92,2.84,-3.3,0.49,-4.88,3.54
COCCN1CCN(CCS(=O)(=O)C(F)(F)F)CC1C (stereo unspecified),-3.49,8.11,-8.33,4.35,-3.62,-4.25,0.179,25.8,2.97,11,9.67
O=C(NCCCO)C1CC(=O)N(c2n[nH]c3cccc(F)c23)C1 (stereo unspecified),0.204,17.3,-5.17,-2.48,1.57,-12.2,10.5,2.36,5.29,15.4,-14.8
CCCNC(=O)NC(=O)CN(CC(C)O)c1ccccc1 (stereo unspecified),-3.79,10.4,2.88,-6.45,6.95,-0.632,6.22,-9.46,5.71,9.41,2.09
Cc1ccc(C#N)c(N2CCC(c3nccn3Cc3cscn3)CC2)n1,-1.6,10.7,-4.04,15.7,5.75,9.38,13.2,3.33,4.92,16.1,-7.28
CC1c2ncc(COc3cccnc3)n2CCN1C(=O)C1=CCCC1 (stereo unspecified),-4.3,12,-0.286,5.22,-2.75,-1.58,9.43,16.6,7.41,10.3,-7.55
CC(COc1ccc(F)cc1F)NC(=O)NCCN1CCOCC1 (stereo unspecified),-3.66,10.5,7.15,-1.15,4.77,-5.92,16,-26.7,1.06,13,-2.74
O=C(CCc1cc2n(n1)CCCN(C(=O)c1cccnc1)C2)NC1CC1,-2.13,4.17,-1.68,-4.93,-3.21,-2.21,10.7,4.24,0,7.69,-2.05
CCC(=O)N1CCc2[nH]cnc2C12CCN(C(=O)c1snnc1C)CC2,-0.279,5.33,-6.44,8.1,0.876,10.9,13.8,23.3,0.546,13.6,-1.51
COc1cccc(CCC(=O)N2CCCCC2Cn2cccn2)c1 (stereo unspecified),-4.9,7.79,6.53,2.3,1.47,1.9,3.31,9.7,0.952,2.35,-13.2
CCc1n[nH]c(C2CN(CCc3ccncc3)CCO2)n1 (stereo unspecified),-6.01,3.8,7.99,7.24,0.103,0.215,1.72,14,1.04,7.59,-9.31
O=C(NC1CC1)[C@H]1C[C@H]2OCC[C@H]2N(CC2CC2)C1,-4.51,-2.67,3.02,9.5,-3.28,-55.7,0.513,6.42,-4.17,-7.5,4.05
CC1CN(CC(=O)NC(=O)NCc2ccccc2)CCO1 (stereo unspecified),-0.548,15.8,0.54,-9.53,3.21,-1.18,19.5,11.4,2.13,7.79,-8.02
CCOC(=O)CCC(=O)NC(C)c1ccc(NC(=O)CC)cc1 (stereo unspecified),-1.67,7.89,2.06,-5.73,-1.66,1.18,9.88,6.92,6.38,13,-3.37
CCN1CCN(c2nc(C(C)C)nc3c(C)nn(CC)c23)CC1,-8.3,0,-2.21,5.36,-1.28,-5.52,-0.832,1.81,-2.15,-48.1,-0.207
CCN(CC)C(=O)CCn1ncc2c(Cl)cccc21,-0.381,1.33,3.83,7.06,-5.89,-17.1,16.1,0.421,0,2.56,-11.2
